This is part of a sample that, as a whole, favours compounds with a hit. Of some 79,000 tested, about 15% had one in any assay. Calls of active or inactive are those of the source. No stated cut-off is given here; in the data, active means growth inhibition above about 70%; inactive means the rest.
How the values were obtained:
[1] = NCI Yeast Anticancer Drug Screen. Data for the rad52 strain (AID 147);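 further: 0% = growth of vehicle-treated control cultures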; conditions: S. cerevisiae rad52 mutant growth inhibition, stronger effect = higher value
Method in brief: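 Yeast strain carrying a DNA damage repair alteration was exposed to test compounds. Growth inhibition was measured relative to vehicle-treated controls.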

[2] = NCI Yeast Anticancer Drug Screen. Data for the wt1 strain (AID 149);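 further: 0% = growth of vehicle-treated wt1 cultures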; conditions: S. cerevisiae wt1 strain (SPY 50644) growth inhibition, stronger effect = higher value
Method in brief: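 Measured: growth of wt1 yeast under compound versus vehicle treatment, reported as inhibition.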

[3] = NCI Yeast Anticancer Drug Screen. Data for the rad50EPP+ strain (AID 151);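 further: 0% = growth of vehicle-treated control cultures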; conditions: S. cerevisiae rad50 mutant strain, stronger effect = higher value
Method in brief: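 Yeast strain carrying rad50 alteration (rad50EPP+) exposed to compounds; growth inhibition measured relative to vehicle-treated controls.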

[4] = NCI Yeast Anticancer Drug Screen. Data for the rad50 strain (AID 155);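 further: 0% = growth of vehicle-only cultures of the same strain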; conditions: S. cerevisiae rad50 strain growth inhibition, stronger effect = higher value
Method in brief: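 Growth of the mutant yeast was measured after compound exposure and referenced to vehicle-treated cultures.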

[5] = NCI Yeast Anticancer Drug Screen. Data for the mec2-1 strain (AID 157); conditions: S. cerevisiae mec2-1 strain, stronger effect = higher value
Method in brief: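 mec2-1 yeast strain, carrying an alteration in DNA damage repair or cell cycle control, was exposed to compounds; growth inhibition was measured relative to vehicle-treated controls.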

[6] = NCI Yeast Anticancer Drug Screen. Data for the rad14 strain (AID 159);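 further: 0% = growth of vehicle-treated control cultures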; conditions: S. cerevisiae rad14 strain growth inhibition, stronger effect = higher value
Method in brief: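 Here, inhibition of yeast growth was measured after compound exposure, using a strain with a genetic defect in DNA damage repair and vehicle-treated cultures as the reference.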

[7] = NCI Yeast Anticancer Drug Screen. Data for the sgs1 mgt1 strain (AID 161);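 further: 0% = growth of cultures given vehicle only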; conditions: S. cerevisiae sgs1 mgt1 strain, stronger effect = higher value
Method in brief: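 Growth of a repair-deficient yeast mutant was monitored after compound treatment and expressed as inhibition relative to vehicle-treated cultures.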

[8] = NCI Yeast Anticancer Drug Screen. Data for the CLN2oe strain (AID 163);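 further: 0% = growth of vehicle-only control cultures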; conditions: S. cerevisiae CLN2oe strain, stronger effect = higher value
Method in brief: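 Yeast cells carrying a defined cell-cycle control alteration were exposed to test compounds. Growth inhibition was scored against vehicle-treated control cultures.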

[9] = NCI Yeast Anticancer Drug Screen. Data for the cln2 rad14 strain (AID 165);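 further: 0% = growth equal to vehicle treated cultures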; conditions: S. cerevisiae cln2 rad14 strain, stronger effect = higher value
Method in brief: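 Yeast carrying cln2 and rad14 alterations (cell cycle control and DNA damage repair) were exposed to compounds. Growth inhibition was measured against vehicle-treated controls.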

[10] = NCI Yeast Anticancer Drug Screen. Data for the bub3 strain (AID 167); conditions: S. cerevisiae bub3 mutant strain, stronger effect = higher value
Method in brief: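 Whole-cell yeast assay. The mutant strain was incubated with compounds, and growth inhibition was determined by comparison with vehicle-treated cells.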

[11] = NCI Yeast Anticancer Drug Screen. Data for the wt2 strain (AID 169);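 further: 0% = growth of vehicle-treated yeast cultures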; conditions: S. cerevisiae wt2 strain growth inhibition, stronger effect = higher value
Method in brief: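 Yeast cells were exposed to test compounds, and growth inhibition was measured relative to vehicle-treated controls.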

[12] = NCI Yeast Anticancer Drug Screen. Data for the mlh1 strain (AID 171);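 further: 0% = growth of vehicle-treated control cultures of the same strain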; conditions: S. cerevisiae mlh1 strain growth inhibition, stronger effect = higher value
Method in brief: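 Yeast carrying a defined genetic alteration in DNA damage repair or cell cycle control were exposed to test compounds. Growth inhibition was measured relative to vehicle-treated controls.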

[13] = NCI Yeast Anticancer Drug Screen. Data for the mlh1 rad18 strain (AID 175); conditions: S. cerevisiae mlh1 rad18 strain growth inhibition, stronger effect = higher value
Method in brief: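 Growth inhibition of the yeast strain was measured after compound exposure and expressed relative to vehicle-treated controls. The strain carries defined defects in DNA damage repair.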

[14] = NCI Yeast Anticancer Drug Screen. Data for the rad18 strain (AID 177); conditions: S. cerevisiae rad18 mutant growth inhibition, stronger effect = higher value
Method in brief: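 Yeast carrying a defined DNA damage repair alteration were exposed to compounds. Growth inhibition was expressed relative to vehicle-treated controls.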

[15] = at 5.0 µM (retest, dose inferred, filed as 0.5)
[16] = at 50.0 µM (retest, dose inferred, filed as 5.0)

Measured: growth inhibition

COc1ccc(N=Nc2ccc3oc(=O)c(C(=O)Nc4ccccc4)cc3c2)cc1
active: [1]; at 11.0 µM 85% | [1]; at 33.0 µM 96% | [1]; at 100.0 µM 95% | [2]; at 33.0 µM 96% | [2]; at 100.0 µM 94% | [3]; at 11.0 µM 83% | [3]; at 33.0 µM 94% | [3]; at 100.0 µM 95% | [4]; at 11.0 µM 89% | [4]; at 33.0 µM 96% | [4]; [16] 95% | [4]; at 50.0 µM 87.7% | [4]; at 100.0 µM 96% | [5]; at 11.0 µM 82% | [5]; at 33.0 µM 97% | [5]; [16] 97% | [5]; at 50.0 µM 91.3% | [5]; at 100.0 µM 95% | [6]; at 11.0 µM 96% | [6]; at 33.0 µM 97% | [6]; at 100.0 µM 97% | [7]; at 50.0 µM 87.2% | [8]; at 33.0 µM 95% | [8]; at 100.0 µM 92% | [9]; [16] 95% | [9]; at 50.0 µM 85.3% | [10]; at 11.0 µM 71% | [10]; at 33.0 µM 96% | [10]; [16] 96% | [10]; at 50.0 µM 90.5% | [10]; at 100.0 µM 95% | [11]; at 11.0 µM 81% | [11]; at 33.0 µM 96% | [11]; at 100.0 µM 96% | [12]; at 11.0 µM 92% | [12]; at 33.0 µM 96% | [12]; at 100.0 µM 91% | [13]; [16] 95% | [13]; at 50.0 µM 85.7% | [14]; at 11.0 µM 84% | [14]; at 33.0 µM 95% | [14]; at 100.0 µM 96%
inactive: [1]; at 1.2 µM -19% | [1]; at 3.7 µM -2% | [2]; at 1.2 µM -4% | [2]; at 3.7 µM 2% | [2]; at 11.0 µM 67% | [3]; at 1.2 µM 6% | [3]; at 3.7 µM 45% | [4]; at 1.2 µM -2% | [4]; at 3.7 µM 7% | [4]; [15] 0% | [5]; at 1.2 µM -18% | [5]; at 3.7 µM 12% | [5]; [15] -12% | [6]; at 1.2 µM 4% | [6]; at 3.7 µM 25% | [7]; [15] 12% | [7]; [16] 48% | [8]; at 1.2 µM -12% | [8]; at 3.7 µM -10% | [8]; at 11.0 µM 48% | [9]; [15] -19% | [10]; at 1.2 µM -11% | [10]; at 3.7 µM 3% | [10]; [15] 29% | [11]; at 1.2 µM 1% | [11]; at 3.7 µM 14% | [12]; at 1.2 µM 25% | [12]; at 3.7 µM 31% | [13]; [15] 39% | [14]; at 1.2 µM -7% | [14]; at 3.7 µM 5%

Cc1cccc(/C=N\NC(=S)N2CCCCC2)n1
inactive: [1]; at 1.2 µM -17% | [1]; at 3.7 µM 67% | [2]; at 1.2 µM -5% | [3]; at 1.2 µM -10% | [3]; at 3.7 µM -17% | [4]; at 1.2 µM 19% | [4]; at 3.7 µM 57% | [5]; at 1.2 µM -41% | [6]; at 1.2 µM -19% | [8]; at 1.2 µM 8% | [10]; at 1.2 µM -2% | [11]; at 1.2 µM 7%
active: [1]; at 11.0 µM 97% | [1]; at 33.0 µM 98% | [1]; at 100.0 µM 97% | [2]; at 3.7 µM 92% | [2]; at 11.0 µM 99% | [2]; at 33.0 µM 99% | [2]; at 100.0 µM 99% | [3]; at 11.0 µM 86% | [3]; at 33.0 µM 97% | [3]; at 100.0 µM 97% | [4]; [15] 98% | [4]; at 11.0 µM 97% | [4]; at 33.0 µM 97% | [4]; [16] 100% | [4]; at 50.0 µM 88.8% | [4]; at 100.0 µM 98% | [5]; at 3.7 µM 93% | [5]; [15] 97% | [5]; at 11.0 µM 98% | [5]; at 33.0 µM 99% | [5]; [16] 100% | [5]; at 50.0 µM 93.2% | [5]; at 100.0 µM 98% | [6]; at 3.7 µM 90% | [6]; at 11.0 µM 98% | [6]; at 33.0 µM 98% | [6]; at 100.0 µM 98% | [7]; [15] 97% | [7]; [16] 99% | [7]; at 50.0 µM 91.5% | [8]; at 3.7 µM 85% | [8]; at 11.0 µM 98% | [8]; at 33.0 µM 98% | [8]; at 100.0 µM 91% | [9]; [15] 98% | [9]; [16] 100% | [9]; at 50.0 µM 92.8% | [10]; at 3.7 µM 93% | [10]; [15] 97% | [10]; at 11.0 µM 98% | [10]; at 33.0 µM 99% | [10]; [16] 99% | [10]; at 50.0 µM 91.8% | [10]; at 100.0 µM 99% | [11]; at 3.7 µM 92% | [11]; at 11.0 µM 99% | [11]; at 33.0 µM 99% | [11]; at 100.0 µM 95%

Reference: PubChem BioAssay (NCI)
